According to PubChem BioAssay AID1903 (Southern Research Specialized Biocontainment Screening …, 2009):
“And” between values parts separate entries of the source, which are not always exact repeats. Equal entries are not always repeated. About 1,200 (0.39%) of roughly 310,000 compounds were called active. The rule behind the calls is not given here. Only a sample is shown. Entries with a potency or affinity are not part of this list.

Target: Large T antigen (Simian virus 40) (UniProt P03070)
Assay: TAg ATPase/helicase activity blockers – biochemical (AID 1903)
Conditions: SV40 large T antigen ATPase/helicase inhibition assay; at 20 µM; hits give high values

Chain of Large T antigen (Simian virus 40) (P03070 whole entry, looked up): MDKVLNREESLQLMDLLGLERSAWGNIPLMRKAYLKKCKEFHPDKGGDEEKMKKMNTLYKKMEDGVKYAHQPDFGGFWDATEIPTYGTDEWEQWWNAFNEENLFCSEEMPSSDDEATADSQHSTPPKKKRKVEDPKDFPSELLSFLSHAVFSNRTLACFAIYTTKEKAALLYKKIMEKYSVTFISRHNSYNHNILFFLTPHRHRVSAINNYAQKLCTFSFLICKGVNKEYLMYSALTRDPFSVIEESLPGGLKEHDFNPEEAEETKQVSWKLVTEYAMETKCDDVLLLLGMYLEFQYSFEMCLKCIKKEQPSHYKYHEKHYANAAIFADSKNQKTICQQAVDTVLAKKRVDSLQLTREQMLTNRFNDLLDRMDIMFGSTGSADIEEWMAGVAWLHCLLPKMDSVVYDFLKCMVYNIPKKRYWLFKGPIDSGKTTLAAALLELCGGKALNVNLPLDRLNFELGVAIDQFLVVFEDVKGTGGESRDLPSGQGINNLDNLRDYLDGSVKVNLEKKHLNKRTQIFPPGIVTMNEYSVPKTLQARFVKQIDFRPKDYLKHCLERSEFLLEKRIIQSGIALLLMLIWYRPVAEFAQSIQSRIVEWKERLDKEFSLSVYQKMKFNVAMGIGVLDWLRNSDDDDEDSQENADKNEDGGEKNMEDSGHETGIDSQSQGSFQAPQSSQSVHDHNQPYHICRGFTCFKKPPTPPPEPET

Which inhibition does the source give for `COC(=O)c1ccc(S(=O)(=O)NNC(=O)COc2ccc(C)cc2)cc1` here?
The inhibition was 6.42% (inactive).

`Cc1c(Nc2cc(N3CCCCCC3)c3nonc3c2[N+](=O)[O-])c(=O)n(-c2ccccc2)n1C` was tested. Which inhibition did it give?
The inhibition was 3.53% (inactive).

`CC1=C(C(=O)Nc2ccccc2)C(c2ccc(O)cc2)N2C(=O)CSC2=N1` (configuration not stated) was tested. Which inhibition did it give?
The inhibition was 3.32% (inactive).

How did the inhibition turn out when `Cc1nn(-c2ccccc2)c(C)c1C(=O)OCC(=O)N1CC(=O)Nc2ccccc21` was run?
The inhibition was 10.3% (inactive).

How did the inhibition turn out when `Cc1ccc2c(C)c(C(=O)N(Cc3ccc(F)cc3)C3CCS(=O)(=O)C3)oc2c1` (configuration not stated) was run?
Its inhibition is 7.21% (inactive).

Which inhibition does the source give for `O=C1CCCN1CCCNc1ncccc1[N+](=O)[O-]` here?
The inhibition was 1.65% (inactive).

For `CCC(C)(O)c1[nH]c2ccc(C(=O)OC)cc2c1C` (configuration not stated), which inhibition is on record?
Its inhibition is 2.01% (inactive).

How did the inhibition turn out when `CCCCC(CC)C1OCC(C[N+]2(C)CCOCC2)O1` (configuration not stated) was run?
Its inhibition is 19.1% (inactive).

With `Cc1occc1C(=O)N/N=C/c1ccc(N(C)C)cc1` as the compound, how does the inhibition read?
Its inhibition is 21.7% (inactive).

For `COc1ccc(/C=N/NC(=O)c2cccnc2)cc1O`, which inhibition is on record?
The inhibition was 23.7% (inactive).

How did the inhibition turn out when `COc1ccc(/C=N/NC(=O)c2ccc(C)nc2)cc1O` was run?
The inhibition was 33.4% (inactive).

`Cc1occc1C(=O)N/N=C/C=C/c1ccccc1` was tested. Which inhibition did it give?
Its inhibition is 24.7% (inactive).

With `CCN(CC)CC(=O)c1c(N)n(Cc2ccccc2)c(=O)n(C)c1=O` as the compound, how does the inhibition read?
The inhibition was 6.97% (inactive).

`Cc1ccc(OCCNCC(O)COc2ccccc2)cc1` (configuration not stated) was tested. Which inhibition did it give?
The inhibition was 6.77% (inactive).

Which inhibition does the source give for `CC(=O)/C=C(\C)Nc1ccccc1O` here?
The inhibition was 21.1% (inactive).

For `CC(=O)Nc1cc(-c2ccccc2)ccc1O`, which inhibition is on record?
Its inhibition is 26.7% (inactive).

For `CC(=O)c1ccc(N2C(=NC(=O)C3CCCCC3)SC3CS(=O)(=O)CC32)cc1` (configuration not stated), which inhibition is on record?
Its inhibition is 14.9% (inactive).

How did the inhibition turn out when `Cc1cc(C(=O)CN2C(=O)NC(Cc3c[nH]c4ccccc34)C2=O)c(C)n1C` (configuration not stated) was run?
The inhibition was -1.66% (inactive).

How did the inhibition turn out when `Cc1cs/c(=N\N=C\c2ccccc2)n1Cc1ccco1` was run?
Its inhibition is 2.6% (inactive).

With `CC(C)=N/N=c1\scc(C)n1Cc1ccco1` as the compound, how does the inhibition read?
The inhibition was 9.97% (inactive).

How did the inhibition turn out when `O=C(O)c1ccccc1O` was run?
Its inhibition is 13.6% (inactive).

`Nc1ccc(N)c(C(=O)O)c1` was tested. Which inhibition did it give?
Its inhibition is 12.3% (inactive).

How did the inhibition turn out when `O=C(O)c1cccc(O)c1O` was run?
Its inhibition is 13% (inactive).

With `Nc1ccc(C(=O)O)c(O)c1` as the compound, how does the inhibition read?
The inhibition was 2.41% (inactive) and 26.8% (inactive) and 24.4% (inactive).

For `O=C(OCc1nnc(-c2ccccc2)o1)C1CC(=O)N(c2ccccc2)C1` (configuration not stated), which inhibition is on record?
Its inhibition is 4.63% (inactive).

How did the inhibition turn out when `COc1ccc(CCNCC(=O)Nc2ccccc2C(F)(F)F)cc1` was run?
The inhibition was 4.81% (inactive).

Which inhibition does the source give for `CCCCc1nnc(NC(=O)C2CCN(c3ncnc4sc(C)c(C)c34)CC2)s1` here?
Its inhibition is 6.43% (inactive).

`Cc1ccc(-n2nc3c(=O)n(CC(=O)NCc4ccccc4Cl)nc(C)c3c2C)cc1` was tested. Which inhibition did it give?
The inhibition was 10.3% (inactive).

For `CCOC(=O)C1=C(O)/C(=C\c2cc(C)n(-c3ccccc3F)c2C)N=C1C`, which inhibition is on record?
The inhibition was 5.39% (inactive).

How did the inhibition turn out when `O=C(NCc1cccs1)C1CCCN1C(=O)Nc1ccc(F)cc1` (configuration not stated) was run?
Its inhibition is 12.8% (inactive).

Which inhibition does the source give for `O=C(c1ccc(S(=O)(=O)Nc2ccccc2)cc1)N1CCCC(C(F)(F)F)C1` (configuration not stated) here?
The inhibition was 11.1% (inactive).

With `CCNC(=O)O/N=C(\C)c1sc(-c2ccc(Cl)cc2)nc1C` as the compound, how does the inhibition read?
Its inhibition is 1.49% (inactive).

`COc1cc(/C=C2\CCC/C(=C\c3ccc(O)c(OC)c3)C2=O)ccc1O` was tested. Which inhibition did it give?
The inhibition was 9.57% (inactive).

`CCOc1cc(/C=C2/NC(=O)N(CC(=O)Nc3cccc(C)c3)C2=O)ccc1O` was tested. Which inhibition did it give?
Its inhibition is 12.6% (inactive).

With `COc1cc(/C=C2/C(=O)CNC2=O)ccc1O` as the compound, how does the inhibition read?
Its inhibition is 37.6% (inactive).

For `COc1cc(/C=C2/SC(=S)N(c3c(C)n(C)n(-c4ccccc4)c3=O)C2=O)ccc1O`, which inhibition is on record?
The inhibition was 27% (inactive).

How did the inhibition turn out when `CCOc1cc(/C=C2/NC(=O)N(CC(=O)OC)C2=O)ccc1OC` was run?
Its inhibition is 31.1% (inactive).

How did the inhibition turn out when `CCOc1cccc(/C=C2\NC(=S)N(c3ccccc3)C2=O)c1O` was run?
The inhibition was 18.7% (inactive).

Which inhibition does the source give for `CN=C1S/C(=C\c2ccc(OCC(=O)OC)c(OC)c2)C(=O)N1C` here?
The inhibition was 3.67% (inactive).

With `CN=C1S/C(=C\c2ccc(O)c(Br)c2)C(=O)N1C` as the compound, how does the inhibition read?
The inhibition was 28.8% (inactive).

Which inhibition does the source give for `O=C(O)C1CC(=O)N(Cc2ccc(F)cc2)C1` (configuration not stated) here?
The inhibition was 0.55% (inactive).

Which inhibition does the source give for `COc1ccc(NC(=O)CCNC(C)=O)cc1NS(=O)(=O)c1ccc(F)cc1` here?
Its inhibition is 3.53% (inactive).

How did the inhibition turn out when `CCc1ccccc1NC(=O)CNC(=O)CCc1nc2sc3c(c2c(=O)[nH]1)CCCC3` was run?
The inhibition was 24.8% (inactive).

How did the inhibition turn out when `Cc1cccc(C)c1N=Nc1c(C)cc(O)cc1C` was run?
Its inhibition is 12.6% (inactive).

`Cc1ccccc1C1N(c2nccs2)C(=O)C2CCCN21` (configuration not stated) was tested. Which inhibition did it give?
Its inhibition is 12.4% (inactive).

Which inhibition does the source give for `CCN(c1ccccc1)S(=O)(=O)c1cc(CN2C(=O)c3cccnc3C2=O)ccc1OC` here?
The inhibition was 13.8% (inactive).

How did the inhibition turn out when `Cc1ccc(CNC(=O)/C=C/c2ccc(S(=O)(=O)N3CCOCC3)cc2)cc1` was run?
The inhibition was 3.26% (inactive).

How did the inhibition turn out when `NS(=O)(=O)c1cc(C(=O)OCC(=O)c2ccccc2)c(Cl)cc1Cl` was run?
The inhibition was 2.42% (inactive).

How did the inhibition turn out when `NCCCC[C@H](NC(=O)C1CCNCC1)c1nnc([C@@H](N)Cc2ccc(O)cc2)o1` was run?
The inhibition was 2.89% (inactive).

Which inhibition does the source give for `COc1cc(/C=C2/SC(=Nc3ccc(O)cc3)NC2=O)ccc1O` here?
Its inhibition is 37.7% (inactive).

With `COc1cc(/C=C2\C(=O)N(C)C(=S)N2C)ccc1O` as the compound, how does the inhibition read?
Its inhibition is 17.2% (inactive).

With `COc1cc(C=C2C(=O)c3ccccc3C2=O)cc(OC)c1OC` as the compound, how does the inhibition read?
The inhibition was 6.63% (inactive).

`COc1cc(/C=C2\NC(=S)N(C)C2=O)ccc1OCc1ccccc1F` was tested. Which inhibition did it give?
The inhibition was 15.8% (inactive).

How did the inhibition turn out when `O=C1N/C(=C/c2ccco2)C(=O)N1Cc1ccccc1F` was run?
Its inhibition is 11.4% (inactive).

Which inhibition does the source give for `COC(=O)C1=C(C)N(CCc2ccccc2)C(=O)/C1=C\c1ccco1` here?
The inhibition was 10.5% (inactive).

For `COc1ccc(C=C2C(=O)c3ccccc3C2=O)cc1O`, which inhibition is on record?
The inhibition was 36.2% (inactive).

`COc1ccc(N=C2NC(=O)/C(=C/c3ccc(O)c(OC)c3)S2)cc1` was tested. Which inhibition did it give?
Its inhibition is 28.3% (inactive).

How did the inhibition turn out when `Cc1ccc(NC(=O)C2CCCN(c3nccc(C)n3)C2)c(C)c1` (configuration not stated) was run?
The inhibition was 4.92% (inactive).

With `Cc1sc2nc(CSCC(=O)Nc3c(F)cccc3F)[nH]c(=O)c2c1C` as the compound, how does the inhibition read?
Its inhibition is 6.91% (inactive).

Which inhibition does the source give for `COc1ccc(C(=O)Nn2c(C)nc3ccccc3c2=O)cc1OC` here?
The inhibition was -1.86% (inactive).

Which inhibition does the source give for `Cc1ccc(NC(=O)CSc2ccc3nnc(CCNC(=O)c4ccccc4)n3n2)c(C)c1` here?
The inhibition was 9.38% (inactive).

`O=C(c1ccccc1F)N1CCN(C2CCC(c3ccccc3)CC2)CC1` (configuration not stated) was tested. Which inhibition did it give?
The inhibition was 18.6% (inactive).
